Records with an inconclusive call do not appear. Activity calls are given as the source filed them. How the source made its calls, unless noted: active means hit-call score of the fitted dose curve at least 0.9, where 1 is the maximum; inactive means score below 0.9.

Test [1] can be described thus: BSK_LPS_PGE2: BioMAP Diversity Plus: LPS Assay for Prostaglandin E2 (PGE2) Biomarker Activity (AID 2283082).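 On AC50: secreted prostaglandin E2 measured by ELISA in LPS-stimulated co-culture.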 The conditions noted are these: primary human HUVEC with PBMC; actives raise or lower the signal. The procedure, abridged:
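LPS-activated HUVEC/PBMC co-culture; cmpd dosed, 24 h; PGE2 by ELISA; bidirectional fit vs DMSO; SRB (0.1%, TCA-fixed, 560 nm) in parallel plates for overt cytotox.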

Read-out in test [2]: Macrophage colony-stimulating factor (MCSF), CSF1 (gene 1435)
The test can be described thus: BSK_LPS_MCSF: BioMAP Diversity Plus: LPS Assay for Macrophage colony-stimulating factor (MCSF) Biomarker Activity (AID 2283083). The conditions noted are these: primary human HUVEC with PBMC; actives raise or lower the signal. The procedure, abridged:
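Bidirectional fit versus DMSO of ELISA-measured M-CSF in co-cultured human umbilical vein endothelial cells and PBMC, sampled 24 h after dosing.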

Read-out in test [3]: Tissue Factor, F3 (gene 2152)
The test can be described thus: BSK_LPS_TissueFactor: BioMAP Diversity Plus: LPS Assay for Tissue Factor Biomarker Activity (AID 2283084). The conditions noted are these: primary human HUVEC with PBMC; actives raise or lower the signal. In short, it runs like this: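 Read-out: CD142 ELISA, 24 h. System: LPS-driven human endothelial/PBMC co-culture. Analysis: up- or down-signal fitted against DMSO.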

Read-out in test [4]: Tumor necrosis factor (Homo sapiens) (UniProt P01375)
The test can be described thus: BSK_LPS_TNFa: BioMAP Diversity Plus: LPS Assay for Tumour Necrosis Factor alpha (TNFa) Biomarker Activity (AID 2283085). As to conditions: primary human HUVEC with PBMC; actives raise or lower the signal. The procedure, abridged:
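Read-out is ELISA of TNFa in primary human endothelial cell–PBMC co-cultures at 24 h after compound. Activity in either direction was fitted against DMSO.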

Read-out in test [5]: Vascular cell adhesion molecule 1 (VCAM1), VCAM1 (gene 7412)
The test can be described thus: BSK_LPS_VCAM1: BioMAP Diversity Plus: LPS Assay for Vascular cell adhesion molecule 1 (VCAM1) Biomarker Activity (AID 2283086). The conditions noted are these: primary human HUVEC with PBMC; actives raise or lower the signal. The procedure, abridged: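 HUVEC + PBMC co-culture, LPS system; compound 24 h; VCAM-1 by ELISA; bidirectional fit vs DMSO control; parallel SRB (0.1%, TCA-fixed, 560 nm) for cytotoxicity.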

Read-out in test [6]: CD40, CD40 (gene 958)
Kind of test: BSK_SAg_CD40: BioMAP Diversity Plus: SAg Assay for CD40 Biomarker Activity (AID 2283088). The conditions noted are these: primary human HUVEC with PBMC; actives raise or lower the signal. The procedure, abridged:
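Endpoint derived by fitting increases or decreases versus DMSO controls. CD40 is detected by fluorescence ELISA in a human vascular co-culture of endothelium and PBMC at 24 h.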

Read-out in test [7]: CD69, CD69 (gene 969)
Kind of test: BSK_SAg_CD69: BioMAP Diversity Plus: SAg Assay for CD69 Biomarker Activity (AID 2283089).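 On AC50: cell surface CD69 protein quantified by ELISA with fluorescence detection.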 As to conditions: primary human HUVEC with PBMC; actives raise or lower the signal. In short, it runs like this:
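ELISA, fluorescence read-out: CD69 on human umbilical vein endothelial cell + PBMC co-culture, 24 h post-dosing. Gain or loss of signal fitted bidirectionally against DMSO baseline.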

Read-out in test [8]: Monocyte Chemoattractant Protein-1 (MCP1), CCL2 (gene 6347)
Kind of test: BSK_SAg_MCP1: BioMAP Diversity Plus: SAg Assay for Monocyte Chemoattractant Protein-1 (MCP1) Biomarker Activity (AID 2283090). As to conditions: primary human HUVEC with PBMC; actives raise or lower the signal. The procedure, abridged: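 MCP-1 levels in the endothelial–PBMC SAg co-culture were quantified by ELISA at 24 h post-dosing; both increases and decreases versus DMSO scored. Cytotoxicity monitored by SRB total protein in parallel cultures.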

Read-out in test [9]: E-selectin (Homo sapiens) (UniProt P16581)
Kind of test: BSK_SAg_Eselectin: BioMAP Diversity Plus: SAg Assay for Eselectin Biomarker Activity (AID 2283091). The conditions noted are these: primary human HUVEC with PBMC; actives raise or lower the signal. The procedure, abridged:
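Endpoint values derive from bidirectional fitting relative to DMSO, using ELISA-measured E-selectin in a human vascular co-culture (umbilical vein endothelium plus PBMC) sampled 24 h after dosing.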

The nature of test [10]: BSK_SAg_PBMCCytotoxicity: PBMC Cytotoxicity Assessment in the BioMAP Diversity Plus: SAg Assay (AID 2283093).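 Further: PBMC viability measured as Alamar Blue reduction fluorescence at 546/580 nm; fitted both ways against DMSO so a hit may be loss or gain of signal.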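 On AC50: PBMC superantigen activated with SEB plus TSST-1 one hour after compound addition.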 As to conditions: primary human HUVEC with PBMC. The procedure, abridged:
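Compound added to 75,000 PBMC/well for 1 h; SEB and TSST-1 then added at 20 ng/mL final each; 90 h incubation; Alamar Blue 6 h; read 546/580 nm ex/em. Activity fitted bidirectionally relative to DMSO baseline.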

Read-out in test [11]: Interleukin-8 (IL8), CXCL8 (gene 3576)
The test can be described thus: BSK_SAg_IL8: BioMAP Diversity Plus: SAg Assay for Interleukin-8 (IL8) Biomarker Activity (AID 2283094). The conditions noted are these: primary human HUVEC with PBMC; actives raise or lower the signal. The procedure, abridged:
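ELISA read-out of IL-8 in a primary human vascular co-culture (umbilical vein endothelium plus PBMC), taken 24 h after compound addition. Values derive from bidirectional fits against DMSO negative controls.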

The nature of test [12]: BSK_SAg_Proliferation: Cell Proliferation Assessment in the BioMAP Diversity Plus: SAg Assay (AID 2283095).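 Further: relative cell number as total protein by SRB absorbance in sub-confluent culture.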 As to conditions: primary human HUVEC with PBMC. The procedure, abridged:
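Cells (endothelium plus PBMC, human primary) were dosed with chemical, cultured 96 h, fixed in 10% TCA and stained with 0.1% SRB. Absorbance at 560 nm gave relative protein, fitted bidirectionally relative to DMSO.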

Read-out in test [13]: Monokine induced gamma interferon (MIG), CXCL9 (gene 4283)
Kind of test: BSK_SAg_MIG: BioMAP Diversity Plus: SAg Assay for Monokine induced gamma interferon (MIG) Biomarker Activity (AID 2283092). The conditions noted are these: primary human HUVEC with PBMC; actives raise or lower the signal. In short, it runs like this: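 ELISA readout of MIG/CXCL9; primary human umbilical vein endothelial cells co-cultured with peripheral blood mononuclear cells; 24 h post-dose; gain/loss fit vs DMSO baseline.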

For test [14], the target named is human CYP2D6, CYP2D6 (gene 1565) (UniProt P10635). Kind of test: NVS_ADME_hCYP2D6: NovaScreen (NVS) CYP450-related Enzyme Activity (ADME) Assay for human CYP2D6 (AID 2283107; active means hit-call score of the fitted dose curve at least 0.9, where 1 is the maximum). The procedure, abridged: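 Biochemical fluorescence assay, insect-cell-derived enzyme. Read at 1 h; inhibition taken from loss of signal against acetonitrile. Screened at 10 uM in duplicate, with concentration series for actives.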

Test [15] deals with human CYP1A1, CYP1A1 (gene 1543) (UniProt P04798). Kind of test: NVS_ADME_hCYP1A1: NovaScreen (NVS) CYP450-related Enzyme Activity (ADME) Assay for human CYP1A1 (AID 2283100; active means hit-call score of the fitted dose curve at least 0.9, where 1 is the maximum). The procedure, abridged:
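Inhibition of recombinant CYP1A1 turnover was assessed fluorometrically in a biochemical format 1 h after compound exposure. Testing began at 10 uM in duplicate and progressed to concentration series reaching 20 uM, with on-plate positive and negative controls.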

For test [16], the target named is human CYP2B6, CYP2B6 (gene 1555) (UniProt P20813). Kind of test: NVS_ADME_hCYP2B6: NovaScreen (NVS) CYP450-related Enzyme Activity (ADME) Assay for human CYP2B6 (AID 2283101; active means hit-call score of the fitted dose curve at least 0.9, where 1 is the maximum). In short, it runs like this:
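Fluorescence-based enzyme activity of recombinant human CYP2B6, measured 1 h post-dose against acetonitrile vehicle baseline. Screened at a single concentration of 10 uM in duplicate before concentration-response follow-up.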

Test [17] is described as follows: BSK_SAg_SRB: Viability Assessment in the BioMAP Diversity Plus: SAg Assay (AID 2283096).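 Further: cells read one day after compound addition; hits may be either gain or loss of signal compared with DMSO.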 As to conditions: primary human HUVEC with PBMC. The procedure, abridged: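 Total protein by sulforhodamine B staining, 24 h after dosing, in HUVEC–PBMC co-culture; DMSO-referenced bidirectional fitting.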
For test [18], the target named is human CYP19A1, CYP19A1 (gene 1588) (UniProt P11511). The test can be described thus: NVS_ADME_hCYP19A1: NovaScreen (NVS) CYP450-related Enzyme Activity (ADME) Assay for human CYP19A1 (AID 2283098; active means hit-call score of the fitted dose curve at least 0.9, where 1 is the maximum). In short, it runs like this:
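Biochem, cell-free; recombinant enzyme + specific substrate; fluorescence intensity at 0.5 h post-dose; 10 uM duplicate primary, conc. series for actives; acetonitrile = negative control/baseline; positive and negative controls on every plate.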

Chain of E-selectin (Homo sapiens) (P16581 whole entry, looked up): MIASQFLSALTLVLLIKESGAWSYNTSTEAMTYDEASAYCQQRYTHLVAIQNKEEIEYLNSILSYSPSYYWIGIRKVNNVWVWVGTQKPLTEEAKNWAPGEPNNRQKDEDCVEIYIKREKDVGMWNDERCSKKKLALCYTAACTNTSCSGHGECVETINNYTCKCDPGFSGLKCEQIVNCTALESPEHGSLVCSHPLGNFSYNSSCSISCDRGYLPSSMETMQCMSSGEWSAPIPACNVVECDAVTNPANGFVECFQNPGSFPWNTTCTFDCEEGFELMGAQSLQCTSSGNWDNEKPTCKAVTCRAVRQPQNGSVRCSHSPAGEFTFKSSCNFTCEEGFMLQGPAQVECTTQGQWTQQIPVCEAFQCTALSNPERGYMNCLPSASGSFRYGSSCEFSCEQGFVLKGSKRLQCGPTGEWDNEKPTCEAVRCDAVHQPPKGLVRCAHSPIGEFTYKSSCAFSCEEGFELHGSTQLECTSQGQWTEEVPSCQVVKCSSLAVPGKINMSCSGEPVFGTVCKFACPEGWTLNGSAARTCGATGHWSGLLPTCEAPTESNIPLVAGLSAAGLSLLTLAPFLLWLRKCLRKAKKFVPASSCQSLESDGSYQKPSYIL
Chain of human CYP2D6, CYP2D6 (gene 1565) (P10635 whole entry, looked up): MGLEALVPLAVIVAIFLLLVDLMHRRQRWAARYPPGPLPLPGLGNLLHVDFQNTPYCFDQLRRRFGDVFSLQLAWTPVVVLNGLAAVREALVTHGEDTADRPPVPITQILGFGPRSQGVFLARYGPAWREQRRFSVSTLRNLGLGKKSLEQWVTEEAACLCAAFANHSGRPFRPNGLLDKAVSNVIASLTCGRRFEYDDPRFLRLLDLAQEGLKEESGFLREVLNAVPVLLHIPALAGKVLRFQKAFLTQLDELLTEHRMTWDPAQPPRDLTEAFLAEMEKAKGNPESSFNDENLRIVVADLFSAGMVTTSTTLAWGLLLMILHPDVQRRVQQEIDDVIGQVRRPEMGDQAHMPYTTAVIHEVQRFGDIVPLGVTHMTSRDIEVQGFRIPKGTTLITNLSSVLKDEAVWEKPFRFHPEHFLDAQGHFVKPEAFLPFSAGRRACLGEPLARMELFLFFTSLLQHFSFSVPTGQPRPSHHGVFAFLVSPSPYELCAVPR
Chain of Tumor necrosis factor (Homo sapiens) (P01375 whole entry, looked up): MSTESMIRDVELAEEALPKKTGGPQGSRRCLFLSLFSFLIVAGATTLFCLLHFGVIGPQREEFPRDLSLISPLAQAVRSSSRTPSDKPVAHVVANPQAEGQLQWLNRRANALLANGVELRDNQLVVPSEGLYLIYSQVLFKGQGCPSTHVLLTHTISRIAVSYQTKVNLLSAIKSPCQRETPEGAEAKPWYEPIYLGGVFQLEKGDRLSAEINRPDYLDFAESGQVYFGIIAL
Chain of human CYP2B6, CYP2B6 (gene 1555) (P20813 whole entry, looked up): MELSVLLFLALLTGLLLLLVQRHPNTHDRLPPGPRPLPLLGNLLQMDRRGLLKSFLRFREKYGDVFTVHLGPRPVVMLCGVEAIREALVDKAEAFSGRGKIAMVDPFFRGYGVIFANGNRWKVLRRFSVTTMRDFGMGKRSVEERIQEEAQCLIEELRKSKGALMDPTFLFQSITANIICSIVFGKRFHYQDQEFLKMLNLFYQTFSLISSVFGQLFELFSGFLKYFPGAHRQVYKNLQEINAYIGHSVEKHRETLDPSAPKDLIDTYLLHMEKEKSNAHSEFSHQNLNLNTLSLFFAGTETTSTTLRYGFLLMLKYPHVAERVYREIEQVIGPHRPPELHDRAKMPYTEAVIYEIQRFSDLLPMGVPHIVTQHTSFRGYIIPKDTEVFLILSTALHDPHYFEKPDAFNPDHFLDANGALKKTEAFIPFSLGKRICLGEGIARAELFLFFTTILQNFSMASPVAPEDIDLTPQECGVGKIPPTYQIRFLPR
Chain of human CYP19A1, CYP19A1 (gene 1588) (P11511 whole entry, looked up): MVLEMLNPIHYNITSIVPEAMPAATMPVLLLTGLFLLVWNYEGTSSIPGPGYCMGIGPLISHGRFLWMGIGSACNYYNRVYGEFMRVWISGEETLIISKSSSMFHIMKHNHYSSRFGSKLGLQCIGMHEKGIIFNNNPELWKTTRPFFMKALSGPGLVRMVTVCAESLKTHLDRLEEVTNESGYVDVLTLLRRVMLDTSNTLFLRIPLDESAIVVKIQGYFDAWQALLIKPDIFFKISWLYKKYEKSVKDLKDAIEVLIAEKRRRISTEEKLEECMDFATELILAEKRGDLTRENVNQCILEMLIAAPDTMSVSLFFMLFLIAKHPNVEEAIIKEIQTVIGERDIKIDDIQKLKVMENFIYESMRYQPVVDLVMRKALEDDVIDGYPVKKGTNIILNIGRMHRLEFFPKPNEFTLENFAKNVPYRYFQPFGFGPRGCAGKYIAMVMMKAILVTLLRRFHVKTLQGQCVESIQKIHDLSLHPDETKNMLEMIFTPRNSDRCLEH
Chain of human CYP1A1, CYP1A1 (gene 1543) (P04798 whole entry, looked up): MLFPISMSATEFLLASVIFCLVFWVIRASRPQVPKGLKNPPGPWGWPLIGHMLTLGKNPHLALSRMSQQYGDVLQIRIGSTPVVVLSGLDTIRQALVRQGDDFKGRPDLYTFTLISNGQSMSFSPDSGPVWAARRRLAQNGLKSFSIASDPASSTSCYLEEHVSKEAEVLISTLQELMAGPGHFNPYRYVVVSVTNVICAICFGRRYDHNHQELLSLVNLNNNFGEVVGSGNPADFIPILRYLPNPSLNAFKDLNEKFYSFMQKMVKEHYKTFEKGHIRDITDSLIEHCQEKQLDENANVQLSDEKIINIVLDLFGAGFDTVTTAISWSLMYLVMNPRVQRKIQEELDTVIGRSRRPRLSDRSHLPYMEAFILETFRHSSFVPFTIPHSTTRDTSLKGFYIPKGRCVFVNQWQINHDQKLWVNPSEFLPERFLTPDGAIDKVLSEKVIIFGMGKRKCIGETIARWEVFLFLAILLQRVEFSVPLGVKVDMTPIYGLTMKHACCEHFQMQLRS

`O=C(OCCCCCCOC(=O)c1ccccc1)c1ccccc1`: the AC50 in [1] is 32.4 µM (active); in [4], 4.86 µM (active). Besides, the outcome in [2], in test [3], in [5], in test [6], in [7] and in test [8] was inactive. In addition, the result in test [9], in test [10], in test [11] and in [12] was inactive.

On to `CN(C)C(=O)C1(N2CCCCC2)CCN(CC[C@@]2(c3ccc(Cl)c(Cl)c3)CN(C(=O)c3ccccc3)CCO2)CC1`, for which the result in test [1] was inactive. Moreover, the half-maximal activity concentration (AC50) in test [2] is 20.8 µM (active); in test [3], 31.2 µM (active); in test [4], 35.4 µM (active); in test [5], 26.6 µM (active); in [6], 18.9 µM (active); in [7], 16.5 µM (active). The AC50 in test [8] was 22.2 µM (active); in [9], 28.3 µM (active); in test [13], 31.7 µM (active); in test [11], 12 µM (active); in test [12], 5.91 µM (active); in test [14], 4.97 µM (active).

For `COCC(C)OCC(C)OCC(C)O` (stereo not drawn), the result in test [1], in test [2], in test [3], in [4], in test [5] and in test [6] was inactive. In addition, the result in test [7], in test [8], in test [9], in test [10], in test [11] and in [12] was inactive.

Consider `CCN(Cc1cccnc1)C(=O)c1cccc(Cl)c1[C@]1(C)C(=O)N(Cc2ccc(OC)cc2OC)c2ccc(Cl)cc21`, for which the outcome in test [1], in test [4], in [13], in test [15], in test [16] and in [14] was inactive. Further, the AC50 in test [2] was 6.54 µM (active); in [3] it was 12.5 µM (active); in test [5], 5.26 µM (active); in [6], 5.55 µM (active); in [7] it was 7.2 µM (active); in test [8] it was 5.36 µM (active). The AC50 in test [9] is 7.27 µM (active); in test [11], 3.93 µM (active); in [12], 7.09 µM (active).

Consider `O=C(O)c1ccccc1C(=O)OCc1ccccc1`, for which the outcome in [1], in [2], in test [3], in [4], in [5] and in test [6] was inactive. The outcome in test [7], in [8], in [9], in test [11], in test [12] and in test [17] was inactive.

For `CC1=CC(=O)/C(=C(/C)O)C(=O)O1`, the result in test [1], in test [2], in test [3], in test [4], in test [5] and in test [6] was inactive. Further, the result in test [7], in test [8], in test [9], in test [13], in [10] and in [11] was inactive. Moreover, the outcome in [12] and in [18] was inactive.

As for `CCCCCCCCOC(=O)c1cc(O)c(O)c(O)c1`, the AC50 in test [1] is 5.32 µM (active); in [2], 31.9 µM (active); in test [3], 32.4 µM (active); in [4] it was 32.3 µM (active); in [5], 30.6 µM (active); in test [6], 14.8 µM (active). Moreover, the AC50 in test [7] was 16.6 µM (active); in test [8], 20 µM (active); in test [9], 16 µM (active); in [10] it was 27.7 µM (active); in [11], 11.5 µM (active); in [12], 5.52 µM (active). Further, the AC50 is 24.8 µM (active) in [17], 10.1 µM (active) in test [16] and 10.1 µM (active) in test [14].

(Values after PubChem BioAssay (EPA / NIEHS).)
